The test has as its system VDR:RXRa (NR concentration 270 nM, RXRa partner concentration 90 nM). The experiment in a line: PBM binding z-score (relative to random genomic background probes); higher = stronger binding; sequences stand for … in GC…GCGATTGACAGCGTAGAATGAAGG
As to the method:
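Protein-binding microarray (Agilent 4x180K custom design, double-stranded 60-nt probes: 5' GC cap, 34-nt variable region, 24-nt constant primer region; full probe sequence given). Purified or IVT nuclear receptor:RXRα heterodimers (3:1 NR:RXRα, mostly 270:90 nM) or homodimers were incubated for 1 h in PBS with 2% milk and no ligand, then detected with Alexa488 antibodies. Fluorescence from o1-orientation probes (~5 replicates averaged) was converted to z-scores against 500 random hg19 background probes. Variable regions are seed direct-repeat (DR0–DR5) sites, all their single-nucleotide variants and half-site ablations.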
Turning to TAGCCTAGGTCATTGGGCAAGTATAGTACGCATC, the PBM binding z-score is 2.09. In the case of CTACCAAGGTGAACAAGGTCGTCGATTACTATTC it was 5.98; in that of TTACCAAGGTGAGCAGAGGTCGTTGATCCAACTC, 3.68; in that of AGTCAAAGTTCACTAGGGAACGTAAGATTCAGCT, 3.85. In the case of CGTCCAAGGCCAAAGGTCAGTGAAGAGATGACGG it was 3.16; in that of CTCGAAAGGTCGTGCTCAGGTAAGTATACCAAAC, 3.36; in that of CGACCAAGGTCAAAGGTCAGTGAAGAGATGACGG, 6.85.

Turning to CCTGCTAGGTCCATGGTCAGCTAAAGCAGCTCGC, the PBM binding z-score was -0.591. With CCTATTGGGCCAAAGGTCATTGATTCCAATGCTC, the PBM binding z-score came out at 4.66.

For the sequence CCTAGCAGGCCAGGGTCACTTAAGCATTTCGCTT, the PBM binding z-score was 2.3. Under CAGACTAGGTCAAGAGGTCAAAGTCCGCTTCCCG stands 5.97. In the case of CCAACTAGGTCAGAACAGGACAGTGAAGGATGAT it was 1.08.

As to ACAAACAGGTGAGTGAAGGTAACTCAGCTGGACG, the PBM binding z-score is -0.124. In the case of GGAACGAGGGCAAGTTGATTGCAGAGTTTGATGG it was 0.675.

On to CGAACGAGGGCATGGGTTGATAGCAAATGCCGAT, for which the PBM binding z-score is 1.45.

As for AGAATGAGGTTAAGATCAGTGAAACAGAATACAT, the PBM binding z-score worked out at 1.47.

Take TGAATGAGGTTTTAAGATCAGGGAACGTTGCAAA: the PBM binding z-score was -0.241. In the case of CCTGCTAGGTCGTGGTCAGCTAATCTACAGTATG it was -0.0552; in that of CCTAGCGGGCCAATCTGGGTCACTCAAGGCTTGA, 0.28; in that of GCGGACAGGTGAAACGCAGGTAACTCAGGGTGGC, -0.55. Under ACTATTAGTTGACTTAGGGAAACCGATACGACGC stands 0.0698; under TCTGCTAGGTTAGTTGGTCAGCTAACGAGCTGCC, -0.449. As for ACTCGGAGGACAAAGGACAGAGCTACGCCAGTGA, the PBM binding z-score is -0.523. In the case of CCGACTGGGGCAGGGTTACCATAACGCACAGCCA it was 0.216. In the case of GCGACTGGAGCATCAGCAGGTTACCATAACTTAA it was -0.345; in that of ACAGACAGGTGAGTGAAGGTAACTCGGCTGGACG, -0.336.

For the sequence TCAATGAGGTTAAAGATCAGGGAACGTGGCGTCG, the PBM binding z-score was 2.04.

With CGTCCAAGGTCAATGCTAGGACAGTGAAAGCATT, the PBM binding z-score is 3.83.

With CCTAGCAGGCCAATTTGGGTCACTCAAGGCTTGA, the PBM binding z-score was determined as 0.482.

ACTCGGAGGACAAAGGGCAGAGCTACGCCAGTGA came in with a PBM binding z-score of -0.214.

Take ATCGAAAGGTAGAGGTGAGTATAGAGAAAGGGAA: the PBM binding z-score came to 0.0851.

CCTAGTAGGTCAGGAGGTCACACACCGGATATGA gave a PBM binding z-score of 4.92.

As for TATACAGGGTCAAAGGCCAGCGTACGAATGTCGA, the PBM binding z-score was 4.73. Under TCTCGGAGGACACGATGGTCAGAGCTTTCCAGAG stands -0.133. In the case of GCTGTTAGGTCAGGTTGGTCAGCTAACGGGTACG it was 0.95. In the case of CCAGACAGGTGAGAAGGTGACTCAGCCTCGATTA it was -0.0388; in that of TCTCGGAGGACACGGAAGGTCAGAGCTCGACATC, 1.97; in that of CTCGAAAGGTCGTGCTCAGGTGAGTATTCCAAAC, 3.26. For GCTGCTAGGTCAGGTTGATCAGCTAACGGGTACG, the PBM binding z-score was determined as 0.431. GCAGACAGGTGAAACGCAGGCAACTCAGGGTGGC: the PBM binding z-score is -0.567.

The values are drawn from the supplement of paper PMC6555819.
